Screens from PubChem.
The list is not random: actives were taken first. Their share in the collection is about 4.9%.
HSF1 activator: increases HSF-1 driven luciferase reporter signal; NIH3T3-HGL HSF-1 luciferase reporter, MG132, 8 h; 100% = twice DMSO control signal; activation, % at 9 µM; hit rate 1.7% among 300,000; AID 504408;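 active means mean replicate activation of at least 50% with a set share of replicates each reaching 50%; inconclusive means only one of those two conditions met; inactive means mean below 50% and too few replicates reaching it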;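 further: 0% = median of the neutral control wells and 100% = twice that signal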
HSF1 inhib: HSF1 inhibition; activity change, negative = inhibition, % at 7.5 µM (by protocol); NIH3T3-HGL HSE-luciferase, MG132-induced, luminescence 8 h; hits give low values; hit rate 0.77% among 300,000;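 active means more than half of replicate wells show activity change below -50%, luminescence cut by over half; inconclusive means some wells, but at most half, below -50%; inactive means no replicate well below -50%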;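 further: luciferase reports HSF-1 transcriptional activity via heat shock element; 0% = median of DMSO wells and -100% = zero luminescence signal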
MPTP inh: permeability transition pore inhibition; isolated mouse mitochondria, Ca2+ swelling absorbance, 30 min; inhibition, % at 10 µM; hit rate 1.4% among 360,000;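 active means inhibition of 50% or more, scaled per plate between neutral and stimulator controls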;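 further: 0% = DMSO wells given calcium and 100% = 1 mM EGTA wells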
HSP90 inh: blocks HSP90-mediated luciferase refolding in reticulocyte lysate; Rabbit reticulocyte lysate, luciferase refolding luminescence, 3 h; AID 1789; hit rate 0.91% among 290,000; inhibition, % at 5.6 µM;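 active means inhibition above the screen-wide mean plus 3 SD, computed separately per campaign, cut at about 16% in these data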;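 further: 0% = DMSO wells and 100% = 60 µM geldanamycin wells; inhibitors lower the luminescence because luciferase stays unfolded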
Platelet DG rel: platelet dense granule release activity. human platelet-rich plasma, SFLLRN dense granule ATP release, luminescence. inhibition, %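 (compounds screened at 7.5 µM in platelet-rich plasma)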. hit rate 0.22% among 300,000. AID 1663;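 active means mean replicate score, as percent of positive control, at or above 50; inconclusive means mean below 50 but at least one replicate at or above 50; inactive means mean and every replicate below 50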
dFosB act: enhances mouse delta FosB homodimer DNA binding | P13346 | purified delta FosB, TAMRA-CDK5 oligo fluorescence polarization; percent of positive-control signal above neutral wells | activation, % at 25 µM | hit rate 0.99% among 340,000;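 active means mean activation above about 17%, with every replicate also reaching it, limit read from the data, passing the limit was not always enough; inconclusive means only one of the two conditions met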
Target sequence (P13346 whole entry, looked up): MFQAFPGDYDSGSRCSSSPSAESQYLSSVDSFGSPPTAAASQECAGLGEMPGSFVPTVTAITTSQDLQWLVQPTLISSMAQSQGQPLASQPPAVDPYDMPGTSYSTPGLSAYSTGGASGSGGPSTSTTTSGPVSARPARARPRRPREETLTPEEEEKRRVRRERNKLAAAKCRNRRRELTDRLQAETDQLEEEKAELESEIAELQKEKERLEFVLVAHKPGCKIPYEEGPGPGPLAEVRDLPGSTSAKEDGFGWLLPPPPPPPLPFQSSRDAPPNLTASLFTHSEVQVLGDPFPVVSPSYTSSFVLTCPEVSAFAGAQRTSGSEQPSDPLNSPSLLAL
* = called active by the depositor; ? = inconclusive; · = not tested or not shown.

SMILES	HSF1 activator	HSF1 inhib	MPTP inh	HSP90 inh	Platelet DG rel	dFosB act
Cc1ccc(N=c2c([N+](=O)[O-])nn(-c3ccc4c(c3)OCCO4)n2O)c(Cl)c1	-69.3	-62.5*	·	16.8*	1.1	·
Cc1ccc(S(=O)(=O)CCN2CCC(O)(c3ccccc3)CC2)cc1	37.9	3.2	-1.4	-1.3	17.2	0.4
O=S(=O)(Nc1ccncc1)c1ccc(Cl)cc1	-77.4	-71.4*	0.1	-1.6	1.5	0.2
Cc1cc(SCC(=O)Nc2c(C)n(C)n(-c3ccccc3)c2=O)nc2ccccc12	-19.3	-1.4	-1.2	0.0	15.6	-2.0
O=C(NCc1cccnc1)c1c[nH]c2cc3c(cc2c1=O)OCCO3	-33.3	-33.3	6.2	16.4*	-7.8	-24.0
Cc1ccc(C)c(N2CCN(C(=O)c3cc(S(=O)(=O)N4CCCC4)cn3C)CC2)c1	-74.6	-68.2*	0.4	0.4	-32.3	-17.7
CC(C)c1nc(CNC(=O)CC2C(=O)NCCN2Cc2ccccc2)cs1 (stereo not drawn)	·	·	-0.7	·	·	·
Cc1cccc(-n2nc(C(=O)c3ccco3)cc(-c3nc4ccccc4[nH]3)c2=N)c1	-41.3	-33.8	48.5	4.8	16.6	33.5*
Cc1nn(CC(=O)Nc2cccnc2)c(=O)c2ccccc12	-2.5	-7.0	0.4	2.3	-1.9	1.6
Cc1cc(Nc2ccccc2)nc(N2CCN(C(=O)c3ccc4c(c3)OCO4)CC2)n1	-2.0	1.4	-0.1	·	-26.8	-5.8
O=C(N/N=C/c1ccc(F)cc1)c1ccccc1	22.5	5.8	-3.5	4.4	16.6	-5.5
COc1ccc(NC(=O)CN(C)C(=O)c2cn(-c3ccccc3)nc2-c2cccnc2)cc1	-12.6	-7.2	-0.3	·	-18.8	-12.2
Cc1cc(=O)oc2c(C)c(OC(C)C(=O)NCCCN3CCOCC3)ccc12 (stereo not drawn)	-75.7	-68.8*	-1.2	2.2	8.4	-2.9
C=CCn1c(=O)[nH]c2cc(C(=O)N3CC=C(c4ccccc4)CC3)ccc2c1=O	·	·	1.6	1.5	-6.5	-15.7
CCN1CCN(c2ccc(S(=O)(=O)N3CCCCC3)cc2NC(=O)/C=C/c2ccc([N+](=O)[O-])cc2)CC1	-8.8	7.8	-0.7	·	·	51.8*
CCOC(=O)CCNC(=O)N1CCCC(C(=O)c2cccc(Cl)c2)C1 (stereo not drawn)	24.7	0.5	1.8	-2.8	-0.6	0.9
CC(C)C(=O)N1CCN(c2ccccc2NC(=O)c2ccc3c(c2)OCCO3)CC1	·	·	-1.6	·	·	-0.3
Cc1ccc(NC(=S)NNc2ccc([N+](=O)[O-])cc2S(=O)(=O)Nc2ccccc2C(=O)O)cc1C	13.1	2.0	9.0	-2.7	-6.6	-2.3
N#Cc1ccccc1OCC(=O)Nc1ccccc1C(=O)NC1CC1	6.8	-0.8	-1.3	·	-8.4	-0.9
CCOC(=O)Cn1c(CN2CCN(c3cccc(Cl)c3)CC2)nc2c1c(=O)[nH]c(=O)n2C	-64.9	-55.1*	-2.0	0.3	9.3	-12.7
COc1ccc(NC(=O)Cc2ccc(C)c(C)c2)cc1S(=O)(=O)N1CCCCC1	·	·	-0.8	·	·	-5.6
Cc1ccc(S(=O)(=O)Nc2cccc(C(=O)NCCN3CCOCC3)c2)cc1F	·	·	-0.5	·	·	-5.5
CNc1nc(SC(C)C(=O)Nc2ccc(Cl)c(Cl)c2)nc(N2CCOCC2)n1 (stereo not drawn)	68.2*	12.2	0.4	-1.2	-0.3	5.0
COc1ccc(C(=O)/C=C2\Sc3ccccc3N2C)cc1	56.1*	21.6	-1.6	-0.4	10.7	-7.8
Cc1ccc(NC(=O)CN2C(=S)NC(C)(C)CC2C)cc1Cl (stereo not drawn)	·	·	0.7	1.4	·	-4.6
SMILES	HSF1 activator	HSF1 inhib	MPTP inh	HSP90 inh	Platelet DG rel	dFosB act
Cc1ccc(S(=O)(=O)N2CCN(CCNC(=O)C(=O)NCc3ccccc3)CC2)cc1	-90.5	-87.1*	1.2	-1.7	1.3	-9.7
Brc1ccc(CSc2nnc3ccccn23)cc1	57.9*	13.0	-0.4	-0.5	-0.2	-2.6
CCCc1ccc(-c2cc(C(=O)Nc3ccc([N+](=O)[O-])cn3)c3ccccc3n2)cc1	25.4	3.8	1.1	-2.2	16.8	-0.2
O=[N+]([O-])c1ccccc1OCCCOc1cccc2cccnc12	55.5*	27.7	0.7	-1.6	-2.7	-12.6
O=C(N/N=C/c1ccccn1)c1ccc(Br)cc1	4.6	8.1	-2.8	0.8	-30.6	-4.7
O=C(NCc1cccnc1)c1cc(C2CCCN(C(=O)c3ccccn3)C2)on1 (stereo not drawn)	·	·	-0.2	·	·	·
Cc1ccc(-c2ccc(/C=C/C(=O)c3ccccc3)o2)cc1	75.9*	55.0	10.0	-2.3	-1.7	-6.8
CC(C)(CO)CNC(=O)CCc1nnc(C2(c3ccc(Cl)cc3)CCC2)o1	15.6	-2.3	1.0	2.4	3.5	-6.3
CCCSCCCNC(=O)c1ccc(NC(=O)C2=CSCCO2)cc1	-5.8	-3.4	-2.3	-1.6	8.7	-8.9
CCOc1ccccc1NC(=O)CSc1nnc(CNC(=O)c2cccs2)o1	2.8	-0.8	0.0	-3.0	5.2	1.8
Oc1c(N=Nc2ccc(F)cc2)ccc2ccccc12	4.5	10.2	7.2	2.6	4.8	14.9
COc1c(CC=C(C)C)cc(C2CC(=O)c3c(O)cc(O)cc3O2)cc1CC=C(C)C (stereo not drawn)	-90.7	-90.8*	24.8	·	-2.6	-10.0
CC(CSc1nc2ccccc2s1)Cn1c(N2CCCC2)nc2c1c(=O)[nH]c(=O)n2C (stereo not drawn)	56.5*	22.2	-0.7	-0.1	-1.4	0.3
Cc1ccc(Oc2nc3ccccn3c(=O)c2/C=C(\C#N)C(=O)NC2CCS(=O)(=O)C2)c(C)c1 (stereo not drawn)	30.5	24.8	-3.1	2.3	51.4*	-2.4
CCOC(=O)c1ccc(NC(=O)CC2COc3ccccc3O2)cc1 (stereo not drawn)	-84.7	-80.8*	0.8	1.1	-3.2	-3.7
CCCN(CCO)C1CCN(CCc2ccccc2)CC1	4.3	-2.8	-0.3	-0.3	-5.4	-10.3
CCN(CC(=O)Nc1ccccc1C(F)(F)F)C(=O)CCc1nc2sc3c(c2c(=O)[nH]1)CCCC3	-6.9	0.1	-0.9	·	10.9	2.1
Clc1ccc(CO/N=C/c2c(-c3ccccc3)nc3n2CCS3)c(Cl)c1	73.6*	30.2	10.2	-3.2	-3.9	-12.1
COc1ccc(C(=O)COC(=O)C2CCN(S(=O)(=O)c3cccc4cccnc34)CC2)cc1	-7.1	-2.6	-0.6	-5.6	0.3	-10.6
COc1cccc(/C=N/NC(=O)c2ccoc2C)c1O	34.6	10.1	2.0	6.8	97.6*	13.8
O=C(O)c1csc(N/N=C/c2ccc(Br)cc2)n1	80.7*	39.3	-2.9	15.7	5.6	-9.7
CCC(C(=O)OCC(=O)Nc1cc(Cl)ccc1Cl)c1ccccc1 (stereo not drawn)	-74.2	-65.9*	0.8	-0.4	6.2	1.9
c1ccc2c(CSc3nnc(-c4ccncc4)o3)cccc2c1	59.3*	35.4	-0.1	5.5	3.0	-13.1
CC(C)c1ccc(NC(=O)CNC(=O)Cn2cnc3ccccc3c2=O)cc1	-86.5	-82.6*	2.2	1.2	1.4	-9.5
